Among the data in PubChem BioAssay (Tox21) are Potency and outcome values, retold here.

The nature of assay [1]: qHTS assay to identify small molecule agonists of the peroxisome proliferator-activated receptor delta (PPARd) signaling pathway - cell viability counter screen (AID 743211). Further: nearly all actives have a fitted effect of over 55% in size. The gist of the method:
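Tox21 library compounds, delivered in DMSO, were incubated 17 h with PPARd-bla HEK293H cells; cytotoxicity was taken from CellTiter-Glo luminescence read 30 min after reagent addition.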
(In qHTS, concentration-response curves come from the screen itself.)

For assay [2], the target named is Peroxisome proliferator-activated receptor delta (Homo sapiens) (UniProt Q03181). Put plainly: qHTS assay to identify small molecule agonists of the peroxisome proliferator-activated receptor delta (PPARd) signaling pathway (AID 743212; calls by dose curve). The gist of the method: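 HEK293H PPARd-bla cells; 5 h preincubation 37 C/5% CO2; compound (DMSO) 37 C; LiveBLAzer B/G FRET substrate 2 h RT; fluorescence intensity.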

A short description of assay [3]: qHTS assay to identify small molecule antagonists of the peroxisome proliferator-activated receptor delta (PPARd) signaling pathway - cell viability counter screen (AID 743213). Further: nearly all actives have a fitted effect of over 50% in size. Further: potency means the concentration at half of the fitted maximal effect. In a few lines:
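Viability counter-screen, qHTS format: PPARd-bla HEK293H, L165041 300 nM final, 17 h compound exposure at 37 C, CellTiter-Glo luminescence after 30 min RT.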

The target of assay [4] is Peroxisome proliferator-activated receptor delta (Homo sapiens) (UniProt Q03181). The experiment in a line: qHTS assay to identify small molecule antagonists of the peroxisome proliferator-activated receptor delta (PPARd) signaling pathway (AID 743215; active means well fitted inhibition curve with a large enough effect in the signal ratio in the repeat runs, not every such curve was filed as active; the % refers to the signal ratio;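 further: cells stimulated with agonist L165041 at 300 nM final during compound exposure; series mostly up to about 62 µM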). The gist of the method:
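PPARd-bla HEK293H cells (UAS-bla reporter) preincubated 5 h, then given compound plus 300 nM final L165041 agonist for 17 h at 37 C. Beta-lactamase activity read by LiveBLAzer B/G FRET substrate fluorescence after 2 h at room temperature.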

Assay [5] is described as follows: qHTS assay to identify small molecule agonists of the farnesoid-X-receptor (FXR) signaling pathway - cell viability counter screen (AID 743218). Further: nearly all actives have a fitted effect of over 45% in size. The gist of the method:
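FXR-UAS-bla HEK 293T cells exposed to compounds for 16 h at 37C. Cytotoxicity read in the same wells by CellTiter-Glo luminescence after 30 min at room temperature, following the beta-lactamase FRET read.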

Assay [6] can be described thus: qHTS assay to identify small molecule antagonists of the farnesoid-X-receptor (FXR) signaling pathway - cell viability counter screen (AID 743221; active means well fitted cell-killing curve with a large enough effect in the repeat runs, not every such curve was filed as active; further: nearly all actives have a fitted effect of over 50% in size). The gist of the method: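 Cytotoxicity is taken from ATP luminescence (CellTiter-Glo, 30 min, room temperature) in FXR-bla HEK 293T cells previously incubated 16 h at 37 C with compound and chenodeoxycholic acid at 50 uM final.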

In assay [7] the target is Vitamin D3 receptor (Homo sapiens) (UniProt P11473). The experiment in a line: qHTS assay to identify small molecule agonists of the vitamin D receptor (VDR) signaling pathway (AID 743222; calls by dose curve). In a few lines:
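VDR-bla cells plated 4 h at 37 C, then exposed to compounds for 16 h at 37 C. Beta-lactamase reporter activity measured by fluorescence after 2 h room-temperature loading with LiveBLAzer B/G FRET substrate.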

Assay [8] shares this target. Put plainly: qHTS assay to identify small molecule antagonists of the vitamin D receptor (VDR) signaling pathway (AID 743223; active means well fitted inhibition curve with a large enough effect in the signal ratio in the repeat runs, not every such curve was filed as active; the % refers to the signal ratio). In a few lines:
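Quantitative HTS in VDR-bla reporter cells stimulated with 1alpha,25-dihydroxyvitamin D3, 3 nM final. Compound exposure 16 h, 37C, 5% CO2. Read-out: beta-lactamase FRET substrate fluorescence, 2 h RT.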

Assay [9] in a line: qHTS assay to identify small molecule agonists of the vitamin D receptor (VDR) signaling pathway - cell viability counter screen (AID 743224). Further: series mostly up to about 63 µM; nearly all actives have a fitted effect of over 50% in size. The gist of the method: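 VDR-bla cells, 4 h after plating, exposed to compounds for 16 h at 37C; viability then read in the same wells as CellTiter-Glo luminescence after 30 min at room temperature, following the bla FRET read.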
Assay [10] can be described thus: qHTS assay to identify small molecule antagonists of the vitamin D receptor (VDR) signaling pathway - cell viability counter screen (AID 743225). Further: nearly all actives have a fitted effect of over 50% in size. In a few lines: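 Same-well multiplex: following 16 h treatment of HEK 293T cells carrying a UAS-driven beta-lactamase reporter with compound and agonist (3 nM final), and a 2 h FRET substrate step, CellTiter-Glo was added and luminescence read after 30 min.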

Assay [11] in a line: qHTS assay to identify small molecule agonists of the NFkB signaling pathway (AID 1159509; active means well fitted curve in the direction sought with a large enough effect in the signal ratio in the repeat runs, not every such curve was filed as active; the % refers to the signal ratio; further: series mostly up to about 61 µM). In a few lines: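 NFkB-bla ME-180 cells carry a beta-lactamase reporter under an NF-kB response element. They were plated overnight, then exposed to compounds for 5 h at 37 C. Read-out is LiveBLAzer FRET after 1.5 hr at room temperature (405 nm excitation; 460/530 nm emission).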
Assay [12] can be described thus: qHTS assay to identify small molecule agonists of the NFkB signaling pathway - cell viability counter screen (AID 1159515; calls by dose curve; further: nearly all actives have a fitted effect of over 55% in size; further: potency means the concentration at half of the fitted maximal effect). The gist of the method: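 NFkB-bla ME-180 cells, 2,000/well, plated overnight at 37 C; compound added for 5 hr at 37 C. Viability read in the same wells as the bla reporter, by CellTiter-Glo luminescence after 30 min at room temperature.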

Assay [13] can be described thus: qHTS assay to identify small molecule agonists of the endoplasmic reticulum stress response signaling pathway - cell viability counter screen (AID 1159517; calls by dose curve). The gist of the method:
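HeLa cells carrying an ESRE-driven beta-lactamase reporter receive compound for 5 hr at 37 C. Cell viability is then gauged with CellTiter-Glo by luminescence, 30 min at room temperature.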

A short description of assay [14]: qHTS assay to identify small molecule antagonists of the retinoid-related orphan receptor gamma (ROR-gamma) signaling pathway - cell viability counter screen (AID 1159520). Further: nearly all actives have a fitted effect of over 50% in size. The gist of the method:
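Cytotoxicity was read from cellular ATP (CellTiter-Glo luminescence) after 16 hr at 37 C with 1 uM doxycycline induction. The inducer was added 2 hr after compound transfer to Tet-on ROR gamma CHO cells.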

Assay [15] has as its target Nuclear receptor ROR-gamma (Homo sapiens) (UniProt P51449). The experiment in a line: qHTS assay to identify small molecule antagonists of the retinoid-related orphan receptor gamma (ROR-gamma) signaling pathway (AID 1159521). The gist of the method:
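Inducible-expression reporter assay: doxycycline (1 uM final) switched on RORγ in CHO cells bearing a ROR response element-luciferase construct, with test compounds present from 2 h beforehand. Decreased luminescence after 16 h defined antagonist activity.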

A short description of assay [16]: qHTS assay to identify small molecule agonists of the AP-1 signaling pathway - cell viability counter screen (AID 1159525; calls by dose curve; further: nearly all actives have a fitted effect of over 55% in size; further: potency means the concentration at half of the fitted maximal effect). In a few lines:
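Luminescent ATP readout (Cell Titer Glo, 30 min RT), normalised to DMSO and tetra n-octyl ammonium bromide controls. Cells were ME-180 AP-1-bla in 0.5% dialyzed FBS Opti-MEM, with a 5 h, 37 °C compound exposure.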

A short description of assay [17]: qHTS assay to identify small molecule agonists of the AP-1 signaling pathway (AID 1159526; calls by dose curve).
For assay [18], the target named is Bile acid receptor (Homo sapiens) (UniProt Q96RI1). Put plainly: qHTS assay to identify small molecule antagonists of the farnesoid-X-receptor (FXR) signaling pathway (AID 743217; active means well fitted inhibition curve with a large enough effect in the signal ratio in the repeat runs, not every such curve was filed as active; the % refers to the signal ratio). In a few lines: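 FXR-UAS-bla HEK 293T cells (beta-lactamase reporter) given compound plus chenodeoxycholic acid (50 uM final), 16 h at 37C. LiveBLAzer B/G FRET substrate added for 2 h at room temperature; fluorescence read.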

Assay [19] has the same target. Put plainly: qHTS assay to identify small molecule agonists of the farnesoid-X-receptor (FXR) signaling pathway (AID 743220; active means well fitted activation curve with a large enough effect in the signal ratio in the repeat runs, not every such curve was filed as active; the % refers to the signal ratio). In a few lines:
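Beta-lactamase reporter under UAS control in GeneBLAzer FXR HEK 293T cells (5000/well) measured with LiveBLAzer FRET substrate after 2 h at room temperature. Compound exposure lasted 16 h at 37C.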

Assay [20] can be described thus: qHTS assay to identify small molecule agonists of the endoplasmic reticulum stress response signaling pathway (AID 1159516; active means well fitted activation curve with a large enough effect in the signal ratio in the repeat runs, not every such curve was filed as active; the % refers to the signal ratio). In a few lines: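 CellSensor ESRE-bla HeLa cells, 1,500 per well, plated overnight, then exposed to compounds for 5 hr at 37 C. Beta-lactamase reporter read with LiveBLAzer B/G FRET substrate after 2 hr at room temperature, 405 nm excitation, 460 and 530 nm emission.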

Each structure is given as a SMILES string. Records with an inconclusive call do not appear. A number with no mark means an inactive call. Activity calls are given as the source filed them. Unless noted, the call rests on the fitted dose curve; in most records, active means well fitted curve in the direction sought with a large enough effect in the repeat runs; inconclusive means weak or mixed curves; inactive means no such curve, though single readings can be large; an effect the other way counts as inactive or inconclusive.

Chain of Peroxisome proliferator-activated receptor delta (Homo sapiens) (Q03181 whole entry, looked up): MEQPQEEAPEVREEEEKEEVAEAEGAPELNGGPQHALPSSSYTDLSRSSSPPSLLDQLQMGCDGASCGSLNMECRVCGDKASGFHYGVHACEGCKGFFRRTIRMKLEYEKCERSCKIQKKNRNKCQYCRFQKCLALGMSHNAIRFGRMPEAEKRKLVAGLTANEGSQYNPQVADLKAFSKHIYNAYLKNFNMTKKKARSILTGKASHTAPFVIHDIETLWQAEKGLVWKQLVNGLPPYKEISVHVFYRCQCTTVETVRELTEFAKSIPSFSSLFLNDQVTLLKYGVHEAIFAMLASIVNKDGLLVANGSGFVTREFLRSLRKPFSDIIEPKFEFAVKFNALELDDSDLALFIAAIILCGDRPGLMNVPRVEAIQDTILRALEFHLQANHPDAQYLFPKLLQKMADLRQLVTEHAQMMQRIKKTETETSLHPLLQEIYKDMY
Chain of Bile acid receptor (Homo sapiens) (Q96RI1 whole entry, looked up): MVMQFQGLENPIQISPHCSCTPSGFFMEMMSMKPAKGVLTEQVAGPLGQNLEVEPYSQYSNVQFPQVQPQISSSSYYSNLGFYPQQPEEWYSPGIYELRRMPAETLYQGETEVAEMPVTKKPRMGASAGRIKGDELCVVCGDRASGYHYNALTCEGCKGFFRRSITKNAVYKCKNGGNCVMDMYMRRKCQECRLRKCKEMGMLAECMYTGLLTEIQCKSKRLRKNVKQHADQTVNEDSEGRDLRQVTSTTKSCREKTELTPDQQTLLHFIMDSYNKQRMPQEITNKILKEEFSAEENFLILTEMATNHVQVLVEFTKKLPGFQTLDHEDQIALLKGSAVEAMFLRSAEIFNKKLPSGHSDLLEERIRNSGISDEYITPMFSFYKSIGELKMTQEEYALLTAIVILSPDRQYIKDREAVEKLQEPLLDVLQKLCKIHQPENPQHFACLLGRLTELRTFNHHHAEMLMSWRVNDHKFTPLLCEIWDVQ
Chain of Vitamin D3 receptor (Homo sapiens) (P11473 whole entry, looked up): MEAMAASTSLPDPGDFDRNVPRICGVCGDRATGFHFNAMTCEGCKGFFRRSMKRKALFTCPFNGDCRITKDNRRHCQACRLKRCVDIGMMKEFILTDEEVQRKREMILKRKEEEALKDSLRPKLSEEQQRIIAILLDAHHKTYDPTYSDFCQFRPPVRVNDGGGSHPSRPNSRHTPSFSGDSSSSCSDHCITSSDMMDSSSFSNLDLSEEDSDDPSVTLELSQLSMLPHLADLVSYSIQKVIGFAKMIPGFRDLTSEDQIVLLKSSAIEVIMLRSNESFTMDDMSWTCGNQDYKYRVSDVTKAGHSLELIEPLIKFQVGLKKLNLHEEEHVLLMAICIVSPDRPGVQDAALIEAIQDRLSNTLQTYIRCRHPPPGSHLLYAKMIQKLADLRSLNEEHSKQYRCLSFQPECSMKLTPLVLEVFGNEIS

For the compound `CCOCCC(=O)OCC`, the Potency result in assay [1], in assay [3], in assay [4], in assay [5], in assay [6] and in assay [9] was “inactive” in each case. Besides, the Potency entry in [10], in assay [12], in assay [13], in assay [14], in assay [15] and in assay [16] was “inactive” in each case. Further, the result in assay [2], in assay [7], in assay [8], in [11] and in [17] was inactive.
On to `CCCCOC(=O)CCCCC(=O)OCCCC`, for which the Potency result in [1], in assay [3], in assay [4], in assay [5], in assay [6] and in assay [9] was “inactive” each time. For the same compound, the Potency entry in [10], in [12], in assay [13], in [14], in assay [15] and in [16] was “inactive” in each case. Further, the call in assay [2], in assay [7], in assay [8], in assay [11] and in assay [17] was inactive.
Consider `COc1cc(OC)c2ccc(=O)oc2c1`, for which the Potency entry in [1], in assay [3], in [5], in [6], in assay [10] and in [12] was “inactive” throughout. For the same compound, the Potency result in assay [13], in assay [14], in [15] and in assay [16] was “inactive” in each case. The outcome in assay [2], in assay [11] and in [17] was inactive.
For the compound `CSSc1ccoc1C`, the Potency result in assay [1], in assay [3], in [4], in assay [19], in assay [6] and in [9] was “inactive” in each case. The Potency entry in assay [12], in [13], in assay [14], in [15] and in assay [16] was “inactive” throughout. Moreover, the outcome in assay [18], in assay [11] and in assay [17] was inactive.
For `CCN(CC)c1ccc(C(=C2C=CC(=[N+](CC)CC)C=C2)c2ccc(S(=O)(=O)O)cc2S(=O)(=O)[O-])cc1`, the outcome in assay [2], in assay [8] and in assay [11] was inactive. The Potency in assay [3] was 27.5 µM (active); in assay [12], 43.6 µM (active); in assay [16] it was 19.5 µM (active). The Potency result in assay [6], in assay [10] and in [20] was “inactive” in each case.
With `CCCOC(=O)c1c(Cl)c(Cl)c(Cl)c(Cl)c1C(=O)OCCC`, the Potency result in assay [1], in assay [3], in assay [4], in [9], in assay [12] and in [20] was “inactive” in each case. The Potency entry in assay [16] was “inactive”. The result in assay [2], in assay [7], in assay [8] and in assay [11] was inactive.
As to `COc1ccc(-c2cc(C(F)F)nn2-c2ccc(S(N)(=O)=O)cc2)cc1F`, the Potency entry in assay [1], in assay [3], in assay [19], in [6], in assay [10] and in assay [12] was “inactive” each time. In addition, the Potency entry in assay [20] and in [16] was “inactive” throughout. Besides, the outcome in [2], in assay [7], in [8], in [11] and in assay [17] was inactive.
As for `CC(=O)NCCO`, the Potency entry in [1], in assay [3], in assay [5], in assay [6], in assay [10] and in assay [12] was “inactive” throughout. In addition, the Potency result in assay [13], in [14], in assay [15] and in [16] was “inactive” throughout. Besides, the outcome in assay [2], in assay [7], in assay [8], in [11] and in assay [17] was inactive.
On to `COc1ccc(CCN(C)CCCN2CCc3cc(OC)c(OC)cc3CC2=O)cc1OC`, for which the Potency result in assay [1], in assay [3], in assay [5], in assay [6], in [9] and in [10] was “inactive” throughout. The Potency entry in assay [12], in assay [13], in [14], in assay [15] and in assay [16] was “inactive” throughout. Moreover, the compound was classed as inactive in assay [2], in assay [11] and in [17].
